For some assays here: Measured potencies and affinities stand elsewhere.
Each compound was assayed against T1, Ubiquitin-activating enzyme e1, putative (Leishmania donovani (strain BPK282A1)) (UniProt E9BSI1) (assay: Leishmania donovani Ubiquitin Activating Enzyme (LdE1)). Conditions: 30 µM.
T1 sequence (whole entry): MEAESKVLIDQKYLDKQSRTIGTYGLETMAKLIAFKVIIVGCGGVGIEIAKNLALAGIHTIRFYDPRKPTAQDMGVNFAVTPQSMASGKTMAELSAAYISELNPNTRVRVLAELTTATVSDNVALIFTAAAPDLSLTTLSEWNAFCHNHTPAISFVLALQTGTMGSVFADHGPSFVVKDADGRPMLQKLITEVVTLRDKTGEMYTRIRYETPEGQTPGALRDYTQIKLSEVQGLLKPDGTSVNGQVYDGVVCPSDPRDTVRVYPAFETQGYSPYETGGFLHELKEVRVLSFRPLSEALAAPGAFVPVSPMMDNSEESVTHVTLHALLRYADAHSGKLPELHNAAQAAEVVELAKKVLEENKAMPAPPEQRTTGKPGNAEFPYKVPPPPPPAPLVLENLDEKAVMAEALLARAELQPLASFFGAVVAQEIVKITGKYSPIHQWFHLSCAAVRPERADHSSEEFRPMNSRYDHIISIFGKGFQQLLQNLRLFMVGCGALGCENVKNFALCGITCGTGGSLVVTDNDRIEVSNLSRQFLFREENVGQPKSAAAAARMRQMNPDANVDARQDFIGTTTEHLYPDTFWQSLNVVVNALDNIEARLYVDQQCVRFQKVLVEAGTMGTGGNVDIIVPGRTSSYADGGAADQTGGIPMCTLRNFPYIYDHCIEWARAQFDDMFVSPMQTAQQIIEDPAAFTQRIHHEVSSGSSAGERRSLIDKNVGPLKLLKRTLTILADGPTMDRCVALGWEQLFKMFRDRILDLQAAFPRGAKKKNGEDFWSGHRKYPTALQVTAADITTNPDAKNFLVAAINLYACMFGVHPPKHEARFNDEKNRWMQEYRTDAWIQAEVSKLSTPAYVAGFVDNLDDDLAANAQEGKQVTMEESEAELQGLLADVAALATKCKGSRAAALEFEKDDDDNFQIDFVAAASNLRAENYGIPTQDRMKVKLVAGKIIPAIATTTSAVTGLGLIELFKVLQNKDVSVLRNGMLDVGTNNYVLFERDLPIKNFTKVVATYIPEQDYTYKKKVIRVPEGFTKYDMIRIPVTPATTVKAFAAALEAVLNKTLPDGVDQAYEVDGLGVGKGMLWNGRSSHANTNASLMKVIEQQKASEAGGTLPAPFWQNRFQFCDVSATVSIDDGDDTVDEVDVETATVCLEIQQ
Type: functional
Design: scale not given: direction of the effect not stated beside the values
In the case of `Cn1ncc2c(NCCOc3ccc(F)cc3)nc(C3CCCC3)nc21`, the Percent Effect was 5.48%. With `COCC1c2c(cnn2C)CCN1Cc1ccoc1` (stereo not given) the Percent Effect was -2.7%. For `CC(=O)Nc1nc(CN2CCCCC2Cn2cccn2)cs1` (stereo not given), the Percent Effect was 5.26%. In the case of `O=C(NCC1CC1)c1nc(COc2ccc3c(c2)OCO3)no1`, the Percent Effect was 4%. For `Cc1nccc(-c2cccc(NCC(=O)N3CCNC3=O)c2)n1`, the Percent Effect was 21.1%. Compound `Cc1ccc(CN2CC3(CCN(C(=O)c4cscn4)C3)C2)s1` has a Percent Effect of 0%. Work on `CCCc1nc(CN2CCOC(Cn3cncn3)C2)no1` (stereo not given) yielded a Percent Effect of 11.4%. In the case of `Cc1nn(C)c(C)c1CNC1CCOc2ccccc21` (stereo not given), the Percent Effect was 5.41%. Work on `Cc1noc2nc(C3CCN(Cc4cccnc4)CC3)cc(C(F)F)c12` yielded a Percent Effect of 1.35%. `COc1cc(OC)c(C2Nc3cc(Cl)ccc3C3=NCCN32)cc1OC` (stereo not given) showed a Percent Effect of -8%.

The compounds below were run against AMP-activated protein kinase, AMPK (Homo sapiens) (UniProt P54646+O43741+P54619+Q9UGJ0+Q9Y478+Q13131+Q9UGI9) (assay: AMP-dependent Kinase enzyme assay. An in vitro enzyme assay that detects ADP turnover that is directly proportional to AMPK activity. This uses naive AMPK that is activated during the assay with MK-8722). Conditions: 30 µM.
Type: functional
Design: scale not given: direction of the effect not stated beside the values
Compound `N#CC1(C(=O)N2CCN(Cc3ccon3)CC2)CCC1` has a Percent Effect of 1.56%. In the case of `Cc1ccc2c(c1)c(CNC(=O)C1CC(=O)N(C3CCCC3)C1)nn2C` (stereo not given), the Percent Effect was 4.01%. Work on `CCOc1cc(C)nc(N2CCN(Cc3nccn3C)CC2)n1` yielded a Percent Effect of -6.46%. In the case of `CCN(CC)C(=O)CCNC(=O)N1CCC(c2ccccc2)C1` (stereo not given), the Percent Effect was -3.55%. Work on `CCN1CCOC(CNCc2ccccc2OCC(=O)N(C)C)C1` (stereo not given) yielded a Percent Effect of -9.78%. `CC(NCc1ccc(Cl)o1)c1nnc2n1CCCC2` (stereo not given) showed a Percent Effect of 2.81%. For `Cc1ccc(NC(=O)Cn2cc(I)cn2)cc1`, the Percent Effect was -12.3%. In the case of `CC(C)c1nnc2n1CCN(C(=O)CN1Cc3ccccc3C1=O)C2`, the Percent Effect was -4.36%. In the case of `O=C(c1ccc(Cl)c(Cl)c1)N1CCCC(n2cncn2)C1` (stereo not given), the Percent Effect was -3.55%. `O=C1COc2cc(C(=O)NS(=O)(=O)c3ccccc3F)ccc2N1` was tested, and the Percent Effect was 3.61%. For `CN(C)[C@@H]1CCN(c2ncccn2)[C@H]1Cc1ccncc1`, the Percent Effect was -0.281%. Work on `O=C([C@H]1CCCO1)N1CCc2ncnc(NC3CC3)c2CC1` yielded a Percent Effect of -0.252%. For `c1ccc(-c2nnc(CNCCn3cccn3)o2)cc1`, the Percent Effect was 1.44%. Compound `CC(C)c1nc2c(n1C)CCN(Cc1nc(-c3cccs3)no1)C2` has a Percent Effect of 8.78%. Work on `COCCN1CC[C@@H]2OC[C@H](C(=O)NCc3cccs3)C[C@@H]2C1` yielded a Percent Effect of 0.443%. For `O=C(NCc1ccc(F)cc1)N1CCC(C2OCCO2)CC1`, the Percent Effect was 6.23%. Work on `CN(Cc1nnc(C2CC2)n1C)C1CCN(Cc2ccc(F)cc2)C1` (stereo not given) yielded a Percent Effect of -8.58%. `CN(C(=O)c1cccc2[nH]ncc12)C1CCN(c2ccccn2)CC1` showed a Percent Effect of -0.81%. Work on `Cc1nnc(N2CCC(CN(C)C(C)C)CC2)c(C#N)c1C` yielded a Percent Effect of -19%. Compound `Cc1cc(-c2nnc(SCC(=O)O)n2C(C)c2ccccc2)nn1C` (stereo not given) has a Percent Effect of -0.551%. For `CC(C)OCc1ncn2c1CN(Cc1ccc(F)cc1)CCC2`, the Percent Effect was 2.07%. `Fc1cnc(N2C[C@H]3CCC[C@@]3(COc3ccccn3)C2)nc1` showed a Percent Effect of 6.16%. Compound `CCS(=O)(=O)N1CCC2(CCCN(Cc3cc(OC)ccc3F)C2)C1` (stereo not given) has a Percent Effect of -5.98%. With `COC(=O)c1ccc(C(=O)NS(=O)(=O)c2cncc(Br)c2)cc1` the Percent Effect was 0.578%. With `COc1c(CNC(c2nccn2C)C(C)C)c(C)nn1C` (stereo not given) the Percent Effect was 0.924%. With `CC(C)c1nc(CN(C)CC2CCN(CCO)CC2)no1` the Percent Effect was -3.56%. Compound `c1ccc2c(N3CCCC3Cn3cccn3)ncnc2c1` (stereo not given) has a Percent Effect of -4.33%. `CCOc1ccc(N2CCCN=C2NC(=O)c2ccccc2C)cc1` showed a Percent Effect of -2.01%. `Cc1csc(N2CCN(C(=O)CCc3ccccn3)CC2)n1` gave a Percent Effect of -16%. In the case of `COc1ccc(Cc2nnc(SC)o2)cc1OC`, the Percent Effect was -3.66%. Work on `Cn1ncc2c(NCCOc3ccc(F)cc3)nc(C3CCCC3)nc21` yielded a Percent Effect of 12.7%. In the case of `COCC1c2c(cnn2C)CCN1Cc1ccoc1` (stereo not given), the Percent Effect was 3.57%. With `CC(=O)Nc1nc(CN2CCCCC2Cn2cccn2)cs1` (stereo not given) the Percent Effect was 3.07%. Compound `O=C(NCC1CC1)c1nc(COc2ccc3c(c2)OCO3)no1` has a Percent Effect of 1.6%. Compound `Cc1nccc(-c2cccc(NCC(=O)N3CCNC3=O)c2)n1` has a Percent Effect of -11.7%. For `Cc1ccc(CN2CC3(CCN(C(=O)c4cscn4)C3)C2)s1`, the Percent Effect was 1.31%. For `CCCc1nc(CN2CCOC(Cn3cncn3)C2)no1` (stereo not given), the Percent Effect was -5.09%. Work on `Cc1nn(C)c(C)c1CNC1CCOc2ccccc21` (stereo not given) yielded a Percent Effect of -3.93%. `Cc1noc2nc(C3CCN(Cc4cccnc4)CC3)cc(C(F)F)c12` gave a Percent Effect of 4.19%. Compound `COc1cc(OC)c(C2Nc3cc(Cl)ccc3C3=NCCN32)cc1OC` (stereo not given) has a Percent Effect of -2.93%.

— ChEMBL document CHEMBL3988442, “University of Dundee, Small-Polar-MMV Screening Library” (2021)
